Reference: PubChem BioAssay AID652070 (Broad Institute, 2013)
Results filed as inconclusive are left out. Calls of active or inactive are those of the source. How the calls were made is not given here.

Assay: caspase 3/7 activation in HT29 HRAS cells, mechanism study for HRAS target identification, cell-based, caspase 3/7 luminescence, multiple timepoints, dry powder (AID 652070)
Conditions: max activity: measured here: third timepoint caspase 3/7, at 0.068 µM, stronger effect = higher value unless noted

| Structure (SMILES) | max activity | outcome |
| --- | --- | --- |
| Cc1onc(C(=O)N2CCN(C(c3ccc(Cl)cc3)c3ccc(OCCOCCOCCNC(=O)OC(C)(C)C)cc3)CC2)c1[N+](=O)[O-] (configuration not stated) | 22.2% [measured here: third timepoint caspase 3/7, at 0.0001 µM, stronger effect = higher value] | inactive |
| O=C(NCCOCCOCCOc1ccc(N(C(=O)CCl)C(C(=O)NCCc2ccccc2)c2cccs2)cc1Cl)c1ccc(COC2C#CCCCCC2)cc1 (configuration not stated) | 24.4% | inactive |
| Cc1onc(C(=O)N2CCN(C(c3ccc(Cl)cc3)c3ccc(Cl)cc3)CC2)c1[N+](=O)[O-] | 13.3% [measured here: third timepoint caspase 3/7, at 0.0001 µM, stronger effect = higher value] | inactive |
| CO[C@H]1C[C@@H]2CC[C@@H](C)[C@@](O)(O2)C(=O)C(=O)N2CCCC[C@H]2C(=O)O[C@H]([C@H](C)C[C@@H]2CC[C@@H](O)[C@H](OC)C2)CC(=O)[C@H](C)/C=C(\C)[C@@H](O)[C@@H](OC)C(=O)[C@H](C)C[C@H](C)/C=C/C=C/C=C/1C | 31.1% [measured here: third timepoint caspase 3/7, at 35 µM, stronger effect = higher value] | inactive |
| COc1ccc(N(C(=O)CCl)C(C(=O)NCCc2ccccc2)c2cccs2)cc1Cl (configuration not stated) | 22.2% [measured here: third timepoint caspase 3/7, at 8 µM, stronger effect = higher value] | inactive |
| CCC(=O)N(c1ccc(OC)c(Cl)c1)C(C(=O)NCCc1ccccc1)c1cccs1 (configuration not stated) | 17.8% | inactive |
